G9a block – G9a (human) methyltransferase inhibition. Q96KQ7. G9a H3K9 monomethylation, AlphaScreen, 2 h. Potency, µM (titrated, usually from 102 µM), for inactives: at the highest dose activity, negative = inhibition, most hits filed as inhibitors. actives 8.8% (n = 350,000). AID 504332; further: potency means the concentration at half of the fitted maximal effect; on the % scale 0 is the no-effect control and ±100 the full control effect; nearly all actives have a fitted effect of over 75% in size
Target sequence (Q96KQ7 913-1193 limits assumed): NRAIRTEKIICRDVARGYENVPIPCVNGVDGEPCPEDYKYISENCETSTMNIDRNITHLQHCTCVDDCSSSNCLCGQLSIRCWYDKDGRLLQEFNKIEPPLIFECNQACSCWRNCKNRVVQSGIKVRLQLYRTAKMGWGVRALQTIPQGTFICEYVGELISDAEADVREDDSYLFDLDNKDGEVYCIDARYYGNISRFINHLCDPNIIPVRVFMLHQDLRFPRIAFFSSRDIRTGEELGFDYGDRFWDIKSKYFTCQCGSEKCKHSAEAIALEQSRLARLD
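AlphaScreen detection with an anti-monomethyl H3K9 antibody quantified product after a 2 h room-temperature reaction containing 500 nM biotinylated H3K9 peptide, 20 µM SAM and 20 nM enzyme, which had been preincubated 15 min with compound.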
HP1b binding inh – blocks HP1-beta chromodomain binding to methylated histone tails; AlphaScreen HP1-beta / biotin-H3K9me3 peptide binding; Potency, µM (highest dose often 114 µM), for inactives: at the top dose activity change, negative = inhibition, usual class: inhibitors; actives 0.56% (n = 390,000); further: potency means the concentration at half of the fitted maximal effect; nearly all actives have a fitted effect of over 70% in size
Target sequence (P83916 whole entry, looked up): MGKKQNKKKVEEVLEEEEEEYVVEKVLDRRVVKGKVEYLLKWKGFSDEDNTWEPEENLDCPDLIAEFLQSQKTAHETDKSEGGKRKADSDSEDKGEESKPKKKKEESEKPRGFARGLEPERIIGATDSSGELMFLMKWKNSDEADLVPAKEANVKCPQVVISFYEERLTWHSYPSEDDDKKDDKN
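Compound inhibition of the preformed complex between 50 nM HP1-beta and 50 nM biotinylated H3K9me3 peptide was read by AlphaScreen. Buffer was PBS pH 7.4 with 0.01% Tween-20. Incubations ran 30 min at room temperature, with 10 ug/mL donor/acceptor beads.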
PLK1 PBD block – PLK1 (human) polo-box domain binding inhibition. P53350. Plk1 PBD binding of FITC phosphopeptide, fluorescence polarization. Potency, µM, inactives show max response, negative = inhibition, usual class: inhibitors. actives 2.8% (n = 360,000); further: potency means the concentration at half of the fitted maximal effect; series mostly up to about 57 µM; on the % scale 0 is the no-effect control and ±100 the full control effect; nearly all actives have a fitted effect of over 65% in size
PI5P4Ka inh – blocks human PI5P4K alpha kinase activity | max response, % | AID 652105 | actives 1.2% (n = 330,000) | PI5P4Kalpha enzyme, ADP-Glo luminescence, 60 min; hits give low values | P48426; active means max response of -50% or lower; inconclusive means between -30% and -50%; inactive means -30% or higher; further: value at the top dose of about 77 µM; on the % scale 0 is the no-effect control and ±100 the full control effect
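Controls without substrate or without enzyme flank wells where PI5P4Kalpha converts substrate using 5 microM ATP (final). Incubation lasts 60 minutes at room temperature; ADP formed is read by ADP-Glo luminescence.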
BAZ2B inh – BAZ2B (human) inhibition. actives 4.4% (n = 360,000). Potency, µM (highest dose often 114 µM), for inactives: at the highest dose activity change, negative = inhibition, usual class: inhibitors. Q9UIF8. AlphaScreen BAZ2B-H3K14Ac peptide displacement; further: potency means the concentration at half of the fitted maximal effect; on the % scale 0 is the no-effect control and ±100 the full control effect; nearly all actives have a fitted effect of over 60% in size
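Complex of BAZ2B and biotin-H3K14Ac (50 nM apiece) forms over 30 min at RT, then faces library compounds up to 110 uM for another 30 min; AlphaScreen beads added, 20 min dark incubation, luminescence read.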
JMJD2A Tudor – inhibitors of human JMJD2A Tudor domain | O75164 | AlphaScreen JMJD2A-Tudor / H3K4me3 peptide binding | Potency, µM (series often up to 114 µM), for inactives: at the top dose activity change, negative = inhibition, hits mostly inhibitors | actives 4.4% (n = 390,000) | AID 504339; further: potency means the concentration at half of the fitted maximal effect; on the % scale 0 is the no-effect control and ±100 the full control effect; nearly all actives have a fitted effect of over 50% in size
Starred values were filed as active, the others as inactive; ? = inconclusive; · = no result shown; [ ] = another dose, or the depositor's remark. Most compounds without a hit are left out; they make up all but 12% or so of the library. Unless noted, the call rests on the fitted dose curve; in most records, active means well fitted curve in the direction sought with a large enough effect; inconclusive means small, poorly fitted or top-dose-only effect, or another doubt; inactive means no such curve, though single readings can be large; an effect the other way counts as inactive or inconclusive.

SMILES	G9a block	HP1b binding inh	PLK1 PBD block	PI5P4Ka inh	BAZ2B inh	JMJD2A Tudor
CCc1ccc(NC(=O)CSc2nc(C)cs2)cc1	·	·	2%	-13	·	·
C(=N\NC1=Nc2cccc3cccc1c23)/c1cccnc1	?	-31%	8%	-9	40µM*	?
CCOc1ccc(CNC(=O)c2ccccc2NC(=O)c2nsc3ccccc23)cc1	-5%[59 µM]	10%[57 µM]	·	·	-4%	-6%
COCCn1c(-c2ccco2)csc1=Nc1cccnc1	?	-11%	-22%	·	?	89µM*
CC(C)Nc1ccc(Nc2ccnc3cc4ccccc4cc23)cc1	8.9µM*	25µM*	2%	-19	16µM*	11µM*
Cc1cc(C)nc(N/N=C/c2ccccc2OCc2ccccc2)n1	-2%[59 µM]	-7%	4%	-1	-11%	?
CC(C)n1ncc2c(C(=O)NCC(=O)Nc3ccccc3Br)cc(C3CC3)nc21	60%[12.7 µM]	28%	4%	1	25%	-32%
CCn1c(-c2cc(Br)ccc2O)n[nH]c1=S	·	21%	-18%	·	·	13µM*
CC/C(=C\C(=O)c1ccncc1)Nc1ccc(Br)cc1	?	?	-2%	-4	50µM*	?
O=[N+]([O-])c1cc([N+](=O)[O-])c(Oc2c(F)cccc2F)cc1NN1CCCCC1	-48%	?	-1%	0	?	?
Cc1ccc(OCC(O)Cn2c(=N)n(CCN3CCCCC3)c3ccccc32)cc1 (stereo unspecified)	-6%[12.7 µM]	-8%	-10%	-3	1%	-13%
S=c1[nH]nc(COc2ccc(Cl)cc2)o1	4µM*	7%	?	·	-5%	79µM*
COc1ccc(C2NC(=S)NC3=C2CCCC3=C2SCCS2)cc1 (stereo unspecified)	?	-5%	-19%	-18	32µM*	-27%
Cc1ccc(C)c(S(=O)(=O)c2cn(Cc3ccccc3)c3cc(F)c(F)cc3c2=O)c1	23%[59 µM]	?	·	·	1%	0%
O=C(O)C(Cc1ccccc1)N1C(=O)/C(=C/c2ccccc2)SC1=S (stereo unspecified)	?	-18%	?	0	?	?
CCOC(=O)c1[nH]cnc1C(=O)N[C@@H](C)c1ccccc1	7%[0.501 µM]	33%	3%	3	56µM*	-20%
COc1ccc(C)cc1NC(=O)CSc1nc(=O)n(Cc2cccnc2)c2c1CCC2	18%[59 µM]	-8%	·	·	-5%	?
CCCN(CCC)C(=O)CSc1nnc2cc(C)c3cc(C)cc(C)c3n12	2.5µM*	44%	·	·	-20%	16µM*
Cc1ccc(NC(=O)CCNC(=O)c2ccco2)cc1Cl	15%	6%	2%	0	-1%	-17%
Cc1cccc(Cn2nnc3c(=O)[nH]c(C4CCN(C(=O)c5ccc(F)cc5)CC4)nc32)c1	4%[59 µM]	43%	·	·	-6%	-3%
Cc1ccc(S(=O)(=O)CC(=O)Nc2nnc(C(C)(C)C)s2)cc1	22µM*	-14%	?	-9	4%	?
COC(=O)[C@@]1(Cc2ccc(F)cc2)[C@H]2c3cc(C(=O)N4CCCC4)n(Cc4cc(F)cc5c4OCOC5)c3C[C@H]2CN1C(=O)c1ccccc1	·	·	-2%	1	·	·
C/C(CC1CC(C)(C)OC1=O)=N\NC(N)=S (stereo unspecified)	32µM*	7%	-15%	1	?	7.1µM*
COc1cnc(SC(C)C)[nH]c1=O	·	31%	-4%	1	0%	-20%
CC(=O)c1cc(-c2ccccc2)n(CCC(=O)NC2CCCCCCC2)c1C	1%[59 µM]	-28%	-8%	0	50µM*	-30%
SMILES	G9a block	HP1b binding inh	PLK1 PBD block	PI5P4Ka inh	BAZ2B inh	JMJD2A Tudor
COc1ccccc1N1CCN(Cc2cc3c(cc2[N+](=O)[O-])OCO3)CC1	?	-13%	-15%	-4	?	?
CN(C(=O)COC(=O)c1cc(S(=O)(=O)N2CCOCC2)ccc1Cl)C1CCS(=O)(=O)C1 (stereo unspecified)	-33%	15%	-5%	0	7%	-3%
CC(=O)C[C@@H](O)CC(=O)[C@@H]1OC(=O)CCCCCc2ccccc21	·	31%	-2%	0	·	-5%
CC(=O)Nc1ccc(S(=O)(=O)NCc2ccc3c(c2)cc(C)n3C)cc1	79µM*	-1%	-4%	-11	?	?
O=C(NCCSc1ncc(-c2ccc(F)cc2)[nH]1)c1ccco1	50µM*	19%	-9%	-3	-9%	-8%
CN(C(=O)COC(=O)c1ccccc1Cc1ccccc1)c1c(N)n(Cc2ccccc2)c(=O)[nH]c1=O	50µM*	18%	2%	6	5%	-16%
N#CC(C#N)=C(Nc1ccccc1)c1ccccc1	2%	15%	-9%	8	-11%	-13%
COc1ccc(NS(=O)(=O)c2cc(N)ccc2N2CCOCC2)cc1	16µM*	-16%	?	-8	-15%	-25%
CCN1C(=O)C2(C(C(=O)c3cc4ccccc4o3)=C(O)C(=O)N2CCCN2CCOCC2)c2ccccc21 (stereo unspecified)	-34%	33%	3%	-7	-23%	-8%
O=C(Nc1ncc([N+](=O)[O-])s1)c1cccc([N+](=O)[O-])c1	?	9%	-18%	-6	-25%	-29%
O=c1oc2ccccc2c(NC2CCCCC2)c1NS(=O)(=O)c1ccc(F)cc1	-1%	-22%	3.4µM*	?	-14%	?
O=C(N/N=C/c1ccc([N+](=O)[O-])cc1)c1cnccn1	·	20%	3%	-1	-13%	?
COc1cc(/C=C2\SC(=S)N(NC(=O)c3cccnc3)C2=O)ccc1O	?	-19%	31%	-23	45µM*	-16%
Cc1cccc(Cl)c1NC(=S)NN	3.5µM*	37%	0%	-8	-3%	-18%
CCc1c(C)sc(NC(=O)c2noc(C)c2[N+](=O)[O-])c1C#N	40µM*	-8%	34µM*	-3	-38%	-19%
O=C1NC[C@H](CCCCN2C[C@@H](Cc3ccccc3)N(Cc3ccccc3)C(=O)C2=O)N(CCC2CCCCC2)C1=O	·	·	-11%	-6	·	·
Nc1[nH]nc2c1NN(c1ccc(Cl)cc1Cl)N2	?	0%	-5%	3	25µM*	-24%
COc1ccc(/C=N/NC(=S)Nc2cccc(C(=O)O)c2)cc1OC	?	17%	-2%	?	8%	-17%
Cc1ccc2nc3c(cc(C(=O)NCC4CCCO4)c(=N)n3CCCOC(C)C)c(=O)n2c1 (stereo unspecified)	56µM*	-11%	-6%	·	0%	?

High-throughput results deposited in PubChem by National Center for Advancing Translational Sciences (NCATS).
